Screening results as filed in PubChem.
Rows were chosen to be rich in hits. Some 1.7% of all compounds tested hit in one or more screens of this group.
ABCB6 inh 2: ABCB6 transporter inhibitors, primary screen, K562-ABCB6 cells, flow cytometry, MLPCN library. ATP-binding cassette sub-family B member 6 (Homo sapiens), Q9NP58. hit rate 0.19% among 360,000. AID 602162, 2011. fluorescence ratio to DMSO, % at 10 µM. K562-ABCB6 porphyrin accumulation, 1 h; active compounds read low;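 active = fluorescence ratio to DMSO below 75%, the collection mean minus 3 SD; inconclusive = too few cells collected in the well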;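 note: signal is porphyrin accumulated inside mitochondria; 100% equals median channel fluorescence of DMSO control wells; lower ratio means ABCB6 inhibition with less porphyrin fluorescence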
NOD2 RIPK2 PPI: NOD2-RIPK2 binding disruptors in cells, primary screen, fluorescence, CHO cells, BLA complementation. Receptor-interacting serine/threonine-protein kinase 2 (Homo sapiens), O43353. CCF4 ratio. inhibition, % at 4.98 µM. hit rate 0.38% among 360,000. AID 624267, 2012; in the data active = inhibition above about 21%;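 note: 0% = vehicle only and 100% = reference blocker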
Target sequence (O43353 whole entry, looked up): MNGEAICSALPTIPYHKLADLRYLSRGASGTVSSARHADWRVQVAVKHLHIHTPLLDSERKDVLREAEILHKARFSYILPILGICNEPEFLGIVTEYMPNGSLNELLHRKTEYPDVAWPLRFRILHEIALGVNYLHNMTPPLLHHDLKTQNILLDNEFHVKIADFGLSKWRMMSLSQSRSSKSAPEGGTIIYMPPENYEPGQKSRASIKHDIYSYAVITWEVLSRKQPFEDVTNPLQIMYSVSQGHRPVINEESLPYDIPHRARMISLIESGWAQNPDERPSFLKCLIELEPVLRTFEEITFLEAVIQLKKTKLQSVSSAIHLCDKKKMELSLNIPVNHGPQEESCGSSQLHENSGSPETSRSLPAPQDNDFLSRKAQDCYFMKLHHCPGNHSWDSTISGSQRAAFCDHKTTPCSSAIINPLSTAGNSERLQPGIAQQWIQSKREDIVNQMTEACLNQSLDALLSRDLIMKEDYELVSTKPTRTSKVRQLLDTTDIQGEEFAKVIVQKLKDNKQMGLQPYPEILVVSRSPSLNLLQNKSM
Myeloid diff 2: induction of myeloid progenitor differentiation, primary screen, cell-based, flow cytometry, MLPCN library; calls only at 10 µM; ER-HoxA9 myeloid progenitors, lysozyme-GFP differentiation; hit rate 1% among 360,000; AID 624256, 2012;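 active = normalized GFP-positive differentiation at or above the plate's own cutoff, the solvent-only control mean plus 3 SD; inconclusive = no clear call, values can overlap the other calls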;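 note: cells exposed to compound for four days before flow analysis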
TLR4-MyD88 BLA: inhibitors of TLR4-MyD88 association in cells, primary screen, cell-based, HeLa CL3-4, BLA complementation, FRET ratio; Toll-like receptor 4 (Homo sapiens) + Myeloid differentiation primary response protein …; HeLa CL3-4 TLR4/MyD88 BLA complementation; inhibition, % at 8.4 µM; hit rate 0.18% among 200,000; in the data active = inhibition above about 25%;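 note: 0% = vehicle and 100% = reference inhibitor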
TLR9-MyD88 inh: inhibitors of TLR9-MyD88 association in cells, primary screen, cell-based, CHO, BLA complementation, fluorescence | Toll-like receptor 9 (Homo sapiens) + Myeloid differentiation primary response protein … | CCF4 FRET ratio | inhibition, % at 4.98 µM | hit rate 0.21% among 340,000 | AID 504734, 2011;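 active = inhibition above the mean over all tested compounds plus 3 SD, cut at about 21% in these data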;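 note: 0% = DMSO only wells and 100% = clavulanate BLA inhibitor control wells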
Myeloid diff CP1: inducers of myeloid progenitor differentiation, confirmation, cell-based, GFP/Mac1 flow cytometry, cherry pick 01; calls only; hit rate 2% among 2,300; ER-HoxA9 myeloid progenitors, GFP/Mac1 double-positive flow; shares compounds with Myeloid diff 2; AID 651706, 2012;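 active = share of green or green-and-red cells above 9 and 9% in run 1 or 4 and 3% in run 2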
GFP autofluor: compound fluorescence in myeloid differentiation counter-screen. shares compounds with Myeloid diff 2. ER-HoxA9 myeloid progenitors, no estrogen, GFP autofluorescence flow cytometry; vehicle wells 0%, positive control 100%. fluorescence response, % (concentration not given with the values). hit rate 7.4% among 2,300;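 active = over 5% cells positive for green fluorescent reporter, or over 2% positive for both it and APC stain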;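 note: range taken on the double positive population between DMSO and positive control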
* marks the source's active call; other numbers are inactive results; i = inactive; ? = inconclusive; . = no result given; + = active, no number.

SMILES	ABCB6 inh 2	NOD2 RIPK2 PPI	Myeloid diff 2	TLR4-MyD88 BLA	TLR9-MyD88 inh	Myeloid diff CP1	GFP autofluor
O=C(Cc1ccc(Cl)cc1Cl)NCC1(N2CCOCC2)CCCCC1	101	-9	i	-3	-8	i	0
O=C(c1cccc(S(=O)(=O)NCc2ccccc2)c1)N1CCN(c2ccc(F)cc2)CC1	91	-4	i	.	-7	.	.
O=C(Nc1ccc(-c2nc3c(ccc4ccccc43)o2)cc1)c1ccco1	95	-39	+	2	2	i	0
CCNCCNC(=O)c1c(O)c2cccc3c2n(c1=O)CCC3	121	-3	i	4	1	i	0
CC(C)N1CCC1(C)C(=O)Nc1ccc2cn[nH]c2c1 (centres undefined)	91	-15	i	.	.	.	.
CCN1CCN(CC(=O)Nc2ccc(S(=O)(=O)N3C(C)CCCC3C)cc2)CC1 (centres undefined)	83	-15	i	.	9	i	0
COc1ccc(C(C)(O)c2nc(-c3ccc(F)cc3OC)cs2)cc1 (centres undefined)	102	3	i	.	.	i	0
CCOC(=O)c1cc2c(=O)n3ccccc3nc2n(C(C)C)c1=NC(=O)c1c(-c2c(F)cccc2Cl)noc1C	135	-8	+	6	0	i	0
CCOC(=O)C(=NCCCN(C)C)NNc1cc(C(F)(F)F)ccc1Cl	98	4	i	3	4	.	.
Cc1cc(C)nc(-n2ncc3c2CC(c2ccc(F)cc2)CC3=O)n1 (centres undefined)	96	-2	i	-22	5	i	0
CCN(CC(=O)Nc1c(F)cccc1F)C(=O)CC1CCCC1	92	-7	i	.	0	.	.
Cc1cc(C(=O)C(=O)O)c(C)n1-c1ccc(Cl)c(Cl)c1	101	-1	i	2	-1	.	.
Cc1c(-c2ccccc2)oc2c(C(=O)OCC(=O)Nc3ccc(F)cc3)cccc2c1=O	101	-9	i	3	-2	.	.
Cc1nc(C(F)(F)F)ccc1C(=O)N1CCCC(C(=O)O)CC1 (centres undefined)	103	1	i	.	.	.	.
CC(Oc1ccc(Cl)cc1Cl)C(=O)NCCCn1ccnc1 (centres undefined)	94	4	+	-2	-1	i	0
COc1ccc(-c2noc(-c3cc4ccccc4oc3=O)n2)cc1	.	.	.	1	.	.	.
COc1cccc(Nc2nc(C(N)Cc3ccc(C(F)(F)F)cc3)cs2)n1 (centres undefined)	98	6	i	.	.	.	.
CC(c1cccs1)N(Cc1ccco1)C(=O)Nc1ccc(Cl)c(Cl)c1 (centres undefined)	97	2	i	6	-7	.	.
Cc1cc(OCc2cc(C(=O)N3CCC(Oc4cccnc4)CC3)no2)cc(C)c1Cl	88	-5	i	.	-2	.	.
Cc1cc(C)n(-c2nnc3n2N=C(c2c[nH]c4ccccc24)CS3)n1	91	-2	i	2	0	i	4
CNC(=O)c1ccc(-c2sc3nc(N4CCOCC4)c4c(c3c2N)CC(C)(C)OC4)o1	89	-10	i	-9	0	.	.
CCC(C)(C)NC(=O)C(c1ccc(C)o1)N(C(=O)c1csnn1)c1cccc(F)c1 (centres undefined)	100	3	i	6	-9	i	0
Clc1cccc(-c2cc3nc4c(c(NCc5ccco5)n3n2)CCCC4)c1	102	-10	+	3	4	i	0
COc1ccc(NC(=O)C2(C)Cc3c(-c4ccc(NC(C)=O)cc4)ccnc3O2)cn1 (centres undefined)	102	4	i	.	.	.	.
CCN(CC)c1ccc(C(=O)NNC(=O)CCNC(=O)c2ccccc2)cc1	97	-12	i	.	0	.	.
O=C1CSC(=S)N1	91	-9	i	.	9	.	.
COC(=O)c1ccccc1NC(=O)C1CC=CCC1C(=O)O (centres undefined)	92	-7	i	-4	0	i	0
Nc1nc(-c2ccc(F)cc2)cc(C(F)(F)F)n1	88	-5	i	-8	3	i	1
